The nature of assay [1]: polyglutamine-triggered caspase-3 activation inhibitors, cell-based (AID 1583). The settings on record: polyglutamine-induced caspase-3 activation, cell assay; stronger effect = higher value;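 tested at 10 µM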.
A short description of assay [2]: suppressors of polyQ aggregation in yeast, 75Q-TubU reporter (AID 1593). The settings on record: Yeast 75Q polyglutamine aggregation reporter.
Assay [3] in a line: rescue of polyQ-huntingtin neuronal dysfunction in worms, whole organism, C. elegans mechanosensory neurons, N-terminal huntingtin (AID 1599). The settings on record: touch response, stronger effect = higher value.
Assay [4] in a line: inhibitors of mitochondrial cytochrome c release, biochemical, purified mitochondria (AID 1603).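 Note: mouse liver mitochondria challenged with calcium chloride; signal normalized to the plate average as 100%.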 Conditions: stronger effect = lower value.
Assay [5] is described as follows: inhibitors of polyQ protein aggregation (AID 1604). The settings on record: polyglutamine-induced protein aggregation inhibition assay; stronger effect = higher value; tested at 2.5 µM.
Assay [6] is described as follows: enhancers of glutamate uptake in motor neurons, MN-1 cell line (AID 1612).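 Note: tested at 1 µM final; 0% = mean of DMSO vehicle wells on each plate; positive means more glutamate uptake than control and negative means less.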 Conditions: MN-1 motor neuron cells, stronger effect = higher value.
A short description of assay [7]: suppressors of polyglutamine aggregation in yeast, 75Q-TubH (AID 1616). The settings on record: S. cerevisiae 75Q-TubH polyglutamine aggregation suppression; stronger effect = higher value.
A short description of assay [8]: hESC survival regulators, cell-based (AID 493140).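 Note: cells exposed to compounds for four days before counting.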 Conditions: human embryonic stem cell survival screen; stronger effect = higher value.
Assay [9] in a line: Cy5 fluorescence interference with SSB-bound oligo, artefact control for HCV NS3 helicase inhibitor project, biochemical, NIH Clinical Collection, E. coli SSB (AID 743268).
Assay [10] relates to Hepatitis C virus NS3 helicase. Put plainly: HCV NS3 helicase inhibitors, primary screen, biochemical, fluorescence polarization, NIH Clinical Collection (AID 743270). Conditions: NS3 helicase binding to Cy5-dT15 DNA, stronger effect = higher value, concentration not given here.
The target in assay [11] is Single-stranded DNA-binding protein (Escherichia coli (strain K12)) (UniProt P0AGE0). Put plainly: E. coli SSB displacement from DNA, counter-screen for HCV NS3 helicase inhibitor project, biochemical, fluorescence polarization, NIH Clinical Collection (AID 743271; in the data active = inhibition above about 28%). The settings on record: stronger effect = higher value, concentration not given here.
Assay [12] can be described thus: fluorescence interference in NS3h assay format, artefact control for HCV NS3 helicase inhibitor project, biochemical, NIH Clinical Collection (AID 743272).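 Note: HCV NS3 helicase with a Cy5 labelled single stranded DNA probe.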 The settings on record: fluorescence interference counterscreen, stronger effect = lower value. Background: Counterscreens check selectivity or assay interference.
A short description of assay [13]: modulation of C. elegans fzo-1 (AID 1259413).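 Note: fzo-1 mutant C. elegans worms in liquid wells.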 The settings on record: C. elegans fzo-1 modulator screen, mean read-out; stronger effect = higher value.
Assay [14] can be described thus: viability rescue of complex I mutant cybrids, primary screen, cell-based, galactose medium, ATP luminescence (AID 1645843;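 active = z-score of at least 1.8 in each of two replicates, scored against plate mean and spread of sample wells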;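 note: positive z means more ATP and so rescue of galactose-driven cybrid death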). Conditions: complex I mutant cybrid cells, 72 h, stronger effect = higher value.
Another assay relates to F380Y/beta1. As to the kind of experiment: modulators of BK channel variants, profiling panel, selectivity assay, cell-based, U2OS BacMam, thallium flux, beta subunits (AID 1259406;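 active = thallium flux through the channel raised or lowered by more than 3 SD from vehicle-only wells, actives on both sides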;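 note: initial slope of Thallos dye fluorescence rise after thallium is added; log ratio against the mean of 0.3% DMSO vehicle wells on the same plate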). Conditions: at 30 µM.
The next assay relates to F380Y/beta4. The assay is described as above. The settings on record: at 30 µM.
The test system of another assay is R275C/beta4. The description is as above. Conditions: at 30 µM.
Another assay relates to R275C/Slo1WT/beta2. The assay is described as above. The settings on record: at 30 µM.

This note sets out measurements from PubChem BioAssay.

Molecules are shown by their SMILES. Where “and” joins values, the source holds several entries; their conditions need not be identical. Equal entries are not always repeated. For part of these data: Potency and affinity values are given separately. Calls of active or inactive are those of the source. Unless noted, the rule behind the calls is not given here.

Turning to `NS(=O)(=O)c1cc2c(cc1C(F)(F)F)NC(Cc1ccccc1)NS2(=O)=O` (stereo not given), the inhibition in assay [1] is 23.3%; in assay [10], -0.45% (inactive); in assay [11], 1.05% (inactive). This molecule yielded a score in [2] of 1.25. Further, the rescue above control in assay [3] is -3.69. The cytochrome c release ratio in assay [4] was determined as 1.06. In addition, the inhibition of aggregation in [5] is 66.2%. The glutamate uptake change in assay [6] was determined as 10.7%. Besides, the aggregation suppression score in assay [7] was 1.15. For the same molecule, the survival in assay [8] was 3.67 (inactive). In addition, the fluorescence ratio in assay [9] was 1.02 (inactive); in [12], 0.99 (inactive). Further, in assay [13], the mean signal is 239 (inactive). Moreover, the z-score in assay [14] is 1.88 (inactive). Besides, the log fold change Tl+ flux is -0.0798 (inactive) with F380Y/beta1, 0.0179 (inactive) in the assay with F380Y/beta4, -0.00759 (inactive) with R275C/beta4 and -0.0386 (inactive) in the assay with R275C/Slo1WT/beta2.

Turning to `CC(=O)CCCCn1c(=O)c2c(ncn2C)n(C)c1=O`, the values for the inhibition in [1], in assay [10] and in [11] were 49.3%, -5.15% (inactive) and -2.41% (inactive), respectively. This molecule yielded a score in assay [2] of 1.37. The rescue above control in [3] was -11.6. The cytochrome c release ratio in assay [4] stood at 0.83. Moreover, the inhibition of aggregation in assay [5] was found to be 60.9%. The glutamate uptake change in assay [6] is -0.27%. For the same molecule, the aggregation suppression score in assay [7] was 1.44. Moreover, the survival in [8] is 14.1 (inactive). The results for the fluorescence ratio in [9] and in [12] were 1.01 (inactive) and 1 (inactive), respectively. Further, the mean signal in assay [13] is 250 (inactive). For the same molecule, the z-score in assay [14] is 0.465 (inactive) and 0.86 (inactive) and 0.55 (inactive). In addition, the log fold change Tl+ flux in the assay with F380Y/beta1 is -0.00172 (inactive); in the assay with F380Y/beta4 it was 0.0281 (inactive); in the assay with R275C/beta4, -0.0339 (inactive); with R275C/Slo1WT/beta2, -0.000483 (inactive).

As to `O=C(CCCN1CC=C(n2c(=O)[nH]c3ccccc32)CC1)c1ccc(F)cc1`, the inhibition in assay [1] was -1.81%; in assay [10], -5.15% (inactive); in assay [11] it was -0.1% (inactive). In addition, the score in [2] came out at 1.12. Moreover, the rescue above control in assay [3] was 6.51. For the same molecule, the cytochrome c release ratio in assay [4] came out at 1.19. The molecule further came in with an inhibition of aggregation in assay [5] of 63.6%. Also, the glutamate uptake change in assay [6] came out at 4.12%. The molecule further yielded an aggregation suppression score in [7] of 1.21. Further, in assay [8], the survival was 4.83 (inactive). Besides, the fluorescence ratio in [9] is 0.99 (inactive); in assay [12] it was 1 (inactive). Also, in assay [13], the mean signal was 249 (inactive). The z-score in [14] is -0.69 (inactive). In addition, the log fold change Tl+ flux in the assay on F380Y/beta1 is -0.0432 (inactive); in the assay with F380Y/beta4, 0.0551 (inactive); in the assay on R275C/beta4 it was 0.00129 (inactive); in the assay with R275C/Slo1WT/beta2, 0.0371 (inactive).

On to `CC[N+](C)(C)c1cccc(O)c1`, for which the inhibition was 0.97% in assay [1], -1.36% (inactive) in assay [10] and 0.29% (inactive) in [11]. In assay [2], this molecule returned a score of 1.45. The rescue above control in assay [3] is -4.06. Moreover, the cytochrome c release ratio in [4] came out at 0.79. Also, the inhibition of aggregation in assay [5] was determined as 49.4%. Besides, in [6], the glutamate uptake change is -4.41%. Further, in [7], the aggregation suppression score worked out at 1.27. The survival in assay [8] was 20.2 (inactive). In addition, the fluorescence ratio in assay [9] was 1.03 (inactive); in assay [12] it was 0.96 (inactive). The mean signal in assay [13] is 239 (inactive). For the same molecule, the z-score in [14] is 0.66 (inactive) and 0.015 (inactive). The log fold change Tl+ flux was -0.0227 (inactive) with F380Y/beta1, 0.00778 (inactive) with F380Y/beta4, -0.0318 (inactive) in the assay on R275C/beta4 and 0.00666 (inactive) in the assay on R275C/Slo1WT/beta2.

As to `CN(C)CCCN1c2ccccc2Sc2ccc(Cl)cc21`, the inhibition in assay [1] is 1.97%; in assay [10] it was -4.09% (inactive); in assay [11], -1.24% (inactive). For the same molecule, the score in [2] stood at 0.97. In addition, the rescue above control in assay [3] came out at 0. In addition, in assay [4], the cytochrome c release ratio came to 1.17. The same molecule returned an inhibition of aggregation in [5] of 35.3%. Further, in assay [6], the glutamate uptake change came to 11.9%. Besides, the aggregation suppression score in assay [7] was determined as 1.25. Moreover, the survival in assay [8] is 3.17 (inactive). Further, the fluorescence ratio in assay [9] is 1.03 (inactive); in assay [12], 0.91 (inactive). The mean signal in [13] is 252 (inactive). The z-score in assay [14] is -1.52 (inactive) and -1.29 (inactive) and -1.43 (inactive). Moreover, the log fold change Tl+ flux in the assay on F380Y/beta1 is -0.176 (active); in the assay on F380Y/beta4, 0.171 (active); in the assay on R275C/beta4, 0.154 (active); with R275C/Slo1WT/beta2, -0.0668 (inactive).

A word on the inhibition: it is the relative decrease from the control value, in per cent.
